# Test results reported in PubChem BioAssay (NCATS).
# Where “and” joins values, the source holds several entries; their conditions need not be identical. Equal entries are not always repeated. Records with an inconclusive call do not appear. Entries that show only a call come without a potency. Calls of active or inactive are those of the source. Unless noted, calls come from the whole dose curve; as a rule, active = well fitted curve in the direction sought with a large enough effect; inconclusive = small, poorly fitted or top-dose-only effect, or another doubt; inactive = no such curve, though single readings can be large; an effect the other way counts as inactive or inconclusive.
# Key:
# [1] = qHTS Assay for Lipid Storage Modulators (AID 1519; calls by dose curve); conditions: Drosophila S3 cells, BODIPY lipid droplet/cell ratio, laser cytometry, cells loaded with oleic acid
# Summary of the method: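 Cells seeded at 5,000 per well were treated with compounds over a concentration series and loaded with oleic acid (400 uM, as added). Lipid droplet fluorescence (488 nm excitation, 500-530 nm channel) was read by laser-scanning cytometry and normalized to 20 uM Triacsin C.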
# [2] = molecular target: Ubiquitin carboxyl-terminal hydrolase 1 (Homo sapiens) (UniProt O94782); test: Inhibitors of USP1/UAF1: Pilot qHTS (AID 504865); conditions: purified USP1/UAF1, Ub-rhodamine cleavage fluorescence; series mostly up to 54.9 µM;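 note: rhodamine fluorescence freed from ubiquitin-rhodamine substrate followed over time; top concentration of the series differs between compounds; nearly all actives have a fitted effect of over 35% in size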
# Summary of the method: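 Deubiquitinase activity followed as kinetic rhodamine fluorescence release from 150 nM Ub-Rho. 1 nM USP1/UAF1 with compound, after 15 min room-temperature preincubation, in HEPES pH 7.8 buffer containing TCEP, EDTA, BSA and Tween-20.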
# [3] = AP1 Signaling Pathway (AID 357; active = well fitted curve in either direction with a large enough effect, not every such curve was filed as active); conditions: ME-180 AP-1-bla reporter, EGF-induced, beta-lactamase ratio, 5 h; at 7.69 µM (top of the series) unless noted
# Summary of the method: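 ME-180 cells with beta-lactamase reporter under AP-1 response element, stimulated with EC50 EGF; compounds tested in titration series, 5 h at 37 °C. CCF4 substrate added 2.5 h at room temperature; 460/530 nm emission ratio gave %activity and AC50.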
# [4] = molecular target: Cytochrome P450 1A2 (Homo sapiens) (UniProt P05177); test: p450-cyp1a2 (AID 410; calls by dose curve); conditions: recombinant CYP1A2, luciferin-ME demethylation, luminescence; series mostly up to 57 µM
# Summary of the method: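 O-Demethylation of luciferin 6' methyl ether by human CYP1A2 is monitored as luciferase luminescence. Substrate sits at Km (100uM); enzyme is 20nM. Values are scaled to 57 uM furafylline as maximal inhibition.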
# [5] = NFAT Signaling Pathway (AID 444; active = well fitted curve in either direction with a large enough effect, not every such curve was filed as active;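 note: carbachol stimulus at about its EC50 of 1 µM final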); conditions: Jurkat NFAT-bla M1, carbachol, beta-lactamase ratio, 5 h; at 7.69 µM (top of the series) unless noted
# Summary of the method: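 Read-out: CCF4 FRET ratio (460 nm/530 nm) after 1 h RT dye loading, used for %activity and AC50 from titration series. Cells: Jurkat NFAT-β-lactamase/M1 line, treated with compound plus 1 uM carbachol for 5 h, 37 °C.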
# [6] = Stat Signaling Pathway (AID 446; active = well fitted curve in either direction with a large enough effect, not every such curve was filed as active;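 note: ME-180 cervical cancer cells given 40 pM IL-6 alongside compound; SIE-controlled beta-lactamase reporter measured as 460/530 nm FRET emission ratio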); conditions: ME-180 (cervical carcinoma) SIE beta-lactamase reporter, IL-6 stimulated, 5 h; at 7.69 µM (top of the series) unless noted
# Summary of the method: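 Overnight-plated ME-180 cells bearing a STAT Inducible Element beta-lactamase reporter; 5 h co-exposure to compound and 40 pM IL-6; values normalized to 300 pM IL-6 and 125 nM JAK inhibitor controls.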
# [7] = molecular target: Glucocorticoid receptor (Homo sapiens) (UniProt P04150); test: GR-GFP Redistribution (AID 450;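 active = compounds whose dose series gives a full or clear partial fitted curve of increased nuclear translocation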; note: potency is the fitted concentration of half-maximal effect); conditions: U2OS GR-GFP nuclear translocation, laser cytometry, 2 h
# [8] = molecular target: Glucocorticoid receptor (Homo sapiens) (UniProt P04150); test: GR-EFC Redistribution (AID 451; calls by dose curve; note: potency is the fitted concentration of half-maximal effect); conditions: CHO-K1 GR-EFC translocation, beta-gal luminescence, 2 h
# Summary of the method: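 Translocation of GR-ED fusion to nuclear EA restores b-gal, read by luminescence after 1 h room-temperature detection. Engineered CHO-K1 biosensor cells, 1,000/well, exposed 2 h at 37 C to titrations up to 46 uM final.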
# [9] = molecular target: Mitogen-activated protein kinase 10 (Mus musculus) (UniProt Q61831); test: JNK3 AlphaScreen Assay (AID 530; active = well fitted curve in either direction with a large enough effect, not every such curve was filed as active;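 note: kinase came from lysate of stimulated human HepG2 cells; signal reports phosphorylation of biotinylated GST-cJun 1-79 at Ser73 with 10 µM ATP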); conditions: JNK3 lysate, c-Jun phosphorylation; series mostly up to 57.1 µM
# Summary of the method: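 qHTS titrations with 15 min compound pre-incubation before adding ATP (10 uM final). Read-out: AlphaScreen of Ser73-phosphorylated biotin-GST-cJun using HepG2 lysate JNK3 activated by IL-1β and TNFα.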
# [10] = molecular target: 3',5'-cyclic-AMP phosphodiesterase 4B (Homo sapiens) (UniProt Q07343); test: qHTS Assay for Inhibitors of PDE-IV (AID 607; active = well fitted activation curve with a large enough effect in the main read-out, with a control signal flat, not every such curve was filed as active); conditions: HEK293 ACTOne CNG channel cells, membrane potential fluorescence; series mostly up to 22.9 µM
# Summary of the method: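 Live HEK293 cells with a modified cyclic nucleotide-gated (CNG) channel report intracellular cAMP via membrane-potential dye fluorescence (ex 535/em 590 nm). Endogenous PDE-IV was targeted. Compounds were tested at up to 22.9 uM final; RO 20-1724 100 uM served as control.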
# [11] = molecular target: ATP-dependent 6-phosphofructokinase (Trypanosoma brucei brucei) (UniProt O15648); test: qHTS Assay to Find Inhibitors of T. brucei phosphofructokinase: hit validation (AID 492961);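 note: luminescence reports ADP formed as PFK phosphorylates fructose-6-phosphate with ATP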; conditions: T. brucei PFK, ADP-Glo luminescence; series mostly up to 24.3 µM
# Summary of the method: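 In this biochemical qHTS validation, titrated compounds were tested against 1.25 nM PFK with 0.1 mM ATP and 0.5 mM F6P. Percent activity came from controls lacking or containing enzyme.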
# [12] = molecular target: Luciferin 4-monooxygenase (Photinus pyralis) (UniProt P08659); test: Biochemical firefly luciferase enzyme assay for NPC (AID 624030);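 note: purified P. pyralis luciferase at 10 nM with luciferin and ATP substrate; nearly all actives have a fitted effect of over 70% in size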; conditions: purified P. pyralis luciferase, luminescence, 5 min; series mostly up to 58.6 µM
# Summary of the method: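 Direct inhibition of firefly luciferase enzyme (10 nM final, 50 mM Tris Acetate) assessed by luminescence within 5 minutes. Percent activity scaled between DMSO and PTC124 positive control, with concentration-effect curves classified by fit quality and response.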
# [13] = qHTS profiling for inhibitors of Plasmodium falciparum proliferation (AID 504749); note: nearly all actives have a fitted effect of over 60% in size; conditions: P. falciparum in erythrocytes, SYBR Green DNA, 72 h
# Summary of the method: (§1)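 SYBR Green fluorescence of parasite DNA, read after lysis and overnight dark incubation, measured growth over 72 h in erythrocyte culture at 0.3% parasitemia and 2.5% hematocrit. Data normalised to DMSO and 0.29 uM artemisinin, with plate-drift correction.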
# [14] = system: AS120; test: as above; conditions: P. falciparum in erythrocytes, SYBR Green DNA, 72 h; series mostly up to 28.7 µM
# Summary of the method: as §1
# [15] = system: CP238; test: as above; conditions: P. falciparum in erythrocytes, SYBR Green DNA, 72 h; series mostly up to 12.8 µM
# Summary of the method: as §1
# [16] = system: CP265; test: as above; conditions: P. falciparum in erythrocytes, SYBR Green DNA, 72 h; series mostly up to 12.8 µM
# Summary of the method: as §1
# [17] = system: FAB9; test: as above; conditions: P. falciparum in erythrocytes, SYBR Green DNA, 72 h; series mostly up to 12.8 µM
# Summary of the method: as §1
# [18] = measured here: cell count channel max response
# [19] = measured here: lipid channel max response
# [20] = at 28.7 µM (top of the series), parasite line B
# Sequence of Luciferin 4-monooxygenase (Photinus pyralis) (P08659 whole entry, looked up): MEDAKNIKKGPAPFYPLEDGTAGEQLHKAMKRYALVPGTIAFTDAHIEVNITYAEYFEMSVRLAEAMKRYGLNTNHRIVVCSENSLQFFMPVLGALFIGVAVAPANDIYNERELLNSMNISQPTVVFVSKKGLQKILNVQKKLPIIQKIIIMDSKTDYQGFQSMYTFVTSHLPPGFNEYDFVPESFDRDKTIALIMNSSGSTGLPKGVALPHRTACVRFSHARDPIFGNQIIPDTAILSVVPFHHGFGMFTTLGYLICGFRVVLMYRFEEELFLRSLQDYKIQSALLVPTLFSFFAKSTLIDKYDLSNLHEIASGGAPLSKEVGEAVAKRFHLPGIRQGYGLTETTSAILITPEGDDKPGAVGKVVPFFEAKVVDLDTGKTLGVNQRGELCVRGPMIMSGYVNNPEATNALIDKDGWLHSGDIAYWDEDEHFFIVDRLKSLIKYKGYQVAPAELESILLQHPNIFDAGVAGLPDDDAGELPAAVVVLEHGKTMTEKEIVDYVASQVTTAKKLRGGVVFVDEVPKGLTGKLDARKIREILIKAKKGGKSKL
# Sequence of Ubiquitin carboxyl-terminal hydrolase 1 (Homo sapiens) (O94782 whole entry, looked up): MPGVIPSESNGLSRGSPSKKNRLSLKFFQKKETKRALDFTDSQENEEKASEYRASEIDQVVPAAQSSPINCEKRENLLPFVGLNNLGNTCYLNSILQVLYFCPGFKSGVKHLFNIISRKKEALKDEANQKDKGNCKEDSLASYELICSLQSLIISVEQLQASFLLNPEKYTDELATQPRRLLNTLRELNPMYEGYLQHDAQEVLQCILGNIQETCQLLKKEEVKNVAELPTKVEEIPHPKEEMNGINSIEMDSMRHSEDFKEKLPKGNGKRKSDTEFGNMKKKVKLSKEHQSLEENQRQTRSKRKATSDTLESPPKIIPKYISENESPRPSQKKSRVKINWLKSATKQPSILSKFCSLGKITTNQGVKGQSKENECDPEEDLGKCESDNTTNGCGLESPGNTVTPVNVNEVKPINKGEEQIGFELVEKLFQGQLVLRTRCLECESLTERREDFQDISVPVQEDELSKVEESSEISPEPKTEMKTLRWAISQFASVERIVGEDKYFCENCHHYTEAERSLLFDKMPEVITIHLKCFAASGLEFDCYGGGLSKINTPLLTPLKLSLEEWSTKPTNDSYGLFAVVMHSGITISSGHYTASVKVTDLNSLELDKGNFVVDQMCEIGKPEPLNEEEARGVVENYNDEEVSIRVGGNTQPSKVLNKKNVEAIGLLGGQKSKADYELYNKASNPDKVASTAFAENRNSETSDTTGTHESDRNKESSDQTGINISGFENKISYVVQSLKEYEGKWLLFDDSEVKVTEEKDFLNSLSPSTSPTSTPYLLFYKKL
# Sequence of Glucocorticoid receptor (Homo sapiens) (P04150 whole entry, looked up, the tested form may be a part): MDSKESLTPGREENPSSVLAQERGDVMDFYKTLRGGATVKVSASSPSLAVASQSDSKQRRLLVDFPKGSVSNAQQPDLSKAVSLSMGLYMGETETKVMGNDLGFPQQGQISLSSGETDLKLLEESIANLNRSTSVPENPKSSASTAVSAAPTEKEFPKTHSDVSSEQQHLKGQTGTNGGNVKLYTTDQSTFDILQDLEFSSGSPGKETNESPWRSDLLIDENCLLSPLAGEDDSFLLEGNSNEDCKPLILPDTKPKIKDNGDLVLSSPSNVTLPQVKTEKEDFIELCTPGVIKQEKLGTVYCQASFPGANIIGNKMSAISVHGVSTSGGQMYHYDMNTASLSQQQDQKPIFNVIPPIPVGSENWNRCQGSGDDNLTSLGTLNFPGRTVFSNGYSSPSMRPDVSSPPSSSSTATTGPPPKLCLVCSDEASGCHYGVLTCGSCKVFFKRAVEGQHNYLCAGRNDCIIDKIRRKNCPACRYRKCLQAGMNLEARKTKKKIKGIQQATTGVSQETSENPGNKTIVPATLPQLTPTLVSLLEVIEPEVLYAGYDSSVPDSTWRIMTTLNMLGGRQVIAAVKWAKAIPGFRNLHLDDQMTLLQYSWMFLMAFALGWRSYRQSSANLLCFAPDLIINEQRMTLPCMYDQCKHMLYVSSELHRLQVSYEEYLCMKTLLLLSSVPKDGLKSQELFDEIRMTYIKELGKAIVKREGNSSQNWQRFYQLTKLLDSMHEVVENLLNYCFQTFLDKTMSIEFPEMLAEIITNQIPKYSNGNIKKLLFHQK
# Sequence of ATP-dependent 6-phosphofructokinase (Trypanosoma brucei brucei) (O15648 whole entry, looked up): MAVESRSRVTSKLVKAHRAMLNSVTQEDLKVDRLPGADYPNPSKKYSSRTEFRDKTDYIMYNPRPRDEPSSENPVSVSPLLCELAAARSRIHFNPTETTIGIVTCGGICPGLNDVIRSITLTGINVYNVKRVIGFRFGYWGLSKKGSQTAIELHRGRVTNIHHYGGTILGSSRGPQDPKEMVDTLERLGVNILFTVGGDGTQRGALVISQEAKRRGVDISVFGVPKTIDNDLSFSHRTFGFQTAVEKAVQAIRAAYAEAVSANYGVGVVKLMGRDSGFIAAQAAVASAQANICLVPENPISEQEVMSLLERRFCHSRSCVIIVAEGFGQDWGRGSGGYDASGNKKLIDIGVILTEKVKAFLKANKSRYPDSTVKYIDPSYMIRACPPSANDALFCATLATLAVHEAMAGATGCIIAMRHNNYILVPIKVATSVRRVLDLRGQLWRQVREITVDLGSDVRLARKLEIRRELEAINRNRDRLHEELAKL
# Sequence of Cytochrome P450 1A2 (Homo sapiens) (P05177 whole entry, looked up): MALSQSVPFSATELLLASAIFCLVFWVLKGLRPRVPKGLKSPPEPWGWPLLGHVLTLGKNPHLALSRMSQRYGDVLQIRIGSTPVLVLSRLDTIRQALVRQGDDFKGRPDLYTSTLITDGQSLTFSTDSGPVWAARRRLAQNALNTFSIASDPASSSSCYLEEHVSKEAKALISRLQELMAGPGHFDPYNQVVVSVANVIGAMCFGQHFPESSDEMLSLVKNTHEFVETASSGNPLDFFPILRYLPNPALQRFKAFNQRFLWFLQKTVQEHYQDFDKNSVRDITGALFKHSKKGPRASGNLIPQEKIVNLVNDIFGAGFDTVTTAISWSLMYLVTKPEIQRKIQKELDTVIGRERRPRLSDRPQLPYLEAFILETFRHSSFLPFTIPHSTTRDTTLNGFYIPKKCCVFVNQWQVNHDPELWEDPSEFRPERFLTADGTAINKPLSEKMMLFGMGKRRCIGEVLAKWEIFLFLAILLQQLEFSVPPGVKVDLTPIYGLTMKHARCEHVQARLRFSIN
# Sequence of 3',5'-cyclic-AMP phosphodiesterase 4B (Homo sapiens) (Q07343 whole entry, looked up): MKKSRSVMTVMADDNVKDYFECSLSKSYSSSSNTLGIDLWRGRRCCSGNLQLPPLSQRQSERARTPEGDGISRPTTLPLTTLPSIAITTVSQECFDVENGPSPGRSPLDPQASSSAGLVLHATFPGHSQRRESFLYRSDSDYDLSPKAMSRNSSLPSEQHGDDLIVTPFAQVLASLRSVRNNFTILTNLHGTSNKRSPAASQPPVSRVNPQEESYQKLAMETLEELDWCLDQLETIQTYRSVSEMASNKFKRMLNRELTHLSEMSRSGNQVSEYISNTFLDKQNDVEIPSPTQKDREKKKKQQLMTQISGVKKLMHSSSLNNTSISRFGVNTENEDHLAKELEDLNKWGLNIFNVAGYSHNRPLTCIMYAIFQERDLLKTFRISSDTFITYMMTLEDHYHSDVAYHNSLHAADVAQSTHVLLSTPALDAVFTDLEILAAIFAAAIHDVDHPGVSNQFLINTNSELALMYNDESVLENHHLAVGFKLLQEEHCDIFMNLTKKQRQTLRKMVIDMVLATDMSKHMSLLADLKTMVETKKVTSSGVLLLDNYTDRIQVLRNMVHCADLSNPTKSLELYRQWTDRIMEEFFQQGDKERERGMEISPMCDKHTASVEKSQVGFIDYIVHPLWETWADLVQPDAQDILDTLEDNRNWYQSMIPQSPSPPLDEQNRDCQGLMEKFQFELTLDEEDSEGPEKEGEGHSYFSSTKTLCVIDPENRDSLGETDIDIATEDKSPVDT
smiles,measurement,setting,value
CC(=O)Oc1c(C)c(C)c2c(c1C)CCC(C)(CCCC(C)CCCC(C)CCCC(C)C)O2 (stereo not given),"activity change, negative = inhibition",[1]; at 57.5 µM (top of the series),7.46% (inactive) and -0.674% (inactive)
same,max response,[1]; [18],1.52% and -6.76%
same,max response,[1]; [19],12.6% and -6.49%
same,Potency,[2],inactive
C/C=C\C(=O)N(CC)c1ccccc1C,"activity change, negative = inhibition",[3],-1.59% [at 17.2 µM] (inactive)
same,Potency,[4],inactive
same,"activity change, negative = inhibition",[5],-0.257% [at 17.2 µM] (inactive)
same,"activity, negative = inhibition",[6],4.14% [at 17.2 µM] (inactive)
same,Potency,[7],> 20.6 µM (inactive)
same,Potency,[8],> 20.6 µM (inactive)
same,Potency,[9],inactive
same,Potency,[10],inactive
same,"activity change, negative = inhibition",[1]; at 25.7 µM (top of the series),-4.01% (inactive)
same,max response,[1]; [18],-15.1%
same,max response,[1]; [19],-17.7%
same,outcome,[11],inactive
same,outcome,[12],inactive
same,"activity, negative = inhibition","[13]; at 12.8 µM (top of the series), parasite line A",6.96% (inactive)
same,"activity, negative = inhibition","[13]; at 12.8 µM (top of the series), parasite line B",1.34% (inactive)
same,Potency,[14],inactive
same,Potency,[15],inactive
same,Potency,[16],inactive
same,Potency,[17],inactive
O=c1[nH]cnc2c1ncn2C1OC(CO)C(O)C1O (stereo not given),"activity change, negative = inhibition",[1]; at 57.5 µM (top of the series),5.69% (inactive) and -3.39% (inactive) and 2.45% (inactive)
same,max response,[1]; [18],8.98% and -19.5% and -3.51%
same,max response,[1]; [19],14% and -19.8% and 0.274%
same,outcome,[11],inactive
same,Potency,[2],inactive
same,outcome,[12],inactive
same,"activity, negative = inhibition",[13]; [20],13.3% (inactive)
same,Potency,[14],inactive
same,Potency,[15],inactive
same,Potency,[16],inactive
same,Potency,[17],inactive
CO/N=C(/C(=O)NC1C(=O)N2C(C(=O)O)=C(CSc3nc(=O)c(O)nn3C)CSC12)c1csc(N)n1 (stereo not given),"activity change, negative = inhibition",[1]; at 57.5 µM (top of the series),7.84% (inactive) and 13.9% (inactive)
same,max response,[1]; [18],7.61% and 7.25%
same,max response,[1]; [19],18.4% and 25.1%
same,Potency,[2],inactive
same,outcome,[12],inactive
same,"activity, negative = inhibition","[13]; at 28.7 µM (top of the series), parasite line A",11.8% (inactive)
same,"activity, negative = inhibition",[13]; [20],6.03% (inactive)
same,Potency,[14],inactive
same,Potency,[15],inactive
same,Potency,[16],inactive
same,Potency,[17],inactive
